For this assay, the target named is Dual specificity protein kinase CLK1 (Homo sapiens) (UniProt P49759). The assay can be described thus: ligand-induced CLK1 melting temperature shift – biophysical, recombinant human kinase, DSF (AID 382). As to conditions: Recombinant CLK1, thermal shift (DSF), buffer 10 mM HEPES, stronger effect = higher value.
The mark [1] stands for this setting: measured here: replicate experiment 2, at 10 µM, run 2, protein 2 µM.

Calls of active or inactive are those of the source. No rule for the calls is given here.

Dual specificity protein kinase CLK1 (Homo sapiens), sequence (P49759 whole entry, looked up): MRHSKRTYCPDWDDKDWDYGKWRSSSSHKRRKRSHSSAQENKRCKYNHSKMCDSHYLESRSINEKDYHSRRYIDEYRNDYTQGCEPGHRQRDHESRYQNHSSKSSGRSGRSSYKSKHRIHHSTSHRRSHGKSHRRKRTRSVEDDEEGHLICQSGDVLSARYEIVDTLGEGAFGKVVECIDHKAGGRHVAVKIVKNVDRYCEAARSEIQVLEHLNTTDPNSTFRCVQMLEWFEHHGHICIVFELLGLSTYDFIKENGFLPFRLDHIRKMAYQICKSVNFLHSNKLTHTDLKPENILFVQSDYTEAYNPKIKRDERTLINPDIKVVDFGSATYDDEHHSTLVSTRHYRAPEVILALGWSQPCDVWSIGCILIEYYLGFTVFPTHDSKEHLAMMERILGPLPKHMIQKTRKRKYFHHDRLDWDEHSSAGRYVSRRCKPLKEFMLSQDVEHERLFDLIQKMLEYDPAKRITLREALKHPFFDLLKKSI

For the compound `Clc1cccc(-c2cnc3ccc(NC4CCOCC4)nn23)c1`, the Tm shift (at 10 µM, protein 2 µM, NaCl 150 mM, with 50 mM Arg/Glu) was 6.06 Celsius (active) and the Tm shift (measured here: replicate experiment 2, at 10 µM, run 2, protein 2 µM, NaCl 150 mM, with 50 mM Arg/Glu) came to 5.83 Celsius.

As to `Nc1ncnc2c1c(I)cn2[C@@H]1O[C@H](CO)C(O)C1O` (stereo partly specified), the Tm shift by setting is: (at 10 µM, protein 2 µM) 4.43 Celsius (active); under setting [1], 10.5 Celsius.

In the case of `NC1=N/C(=C2/CCNC(=O)c3[nH]c(Br)cc32)C(=O)N1`, the Tm shift is 4.9 Celsius (active) (at 10 µM, protein 2 µM) and 10.5 Celsius under setting [1].

For the origin of these results see PubChem BioAssay AID382 (SGCOxCompounds, 2006).
